Results on 30 compounds are retold here after PubChem BioAssay (NCI).

This is part of a sample that, as a whole, favours compounds with a hit. Of some 83,000 tested, about 20% had one in any assay.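 Step 1: grow cells in 96-well plates. Step 2: add test compound at a single concentration. Step 3: incubate 48 h. Step 4: record percent growth.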 A number with no mark means an inactive call. Activity calls are given as the source filed them. How the source made its calls: active means growth percent below 10; inactive means the rest.

Common to all, as to assay: NCI-60 one-dose screen, 48 h (100 = growth as untreated, 0 = no growth, -100 = all killed)
Conditions in all cases: 10 µM unless noted

Test [1] concerns SK-MEL-2 melanoma.
The test system of test [2] is EKVX NSCLC.
Test [3] concerns SN12C renal.
For test [4], the system named is UO-31 renal.
The test system of test [5] is TK-10 renal.
Test [6] deals with CAKI-1 renal.
Test [7] has as its system A498 renal.
The subject of test [8] is CCRF-CEM leukemia.
Test [9] has as its system MOLT-4 leukemia.
Test [10] concerns ACHN renal.

Take `COc1ccc(C/C(C)=C(\c2ccc(OCCN3CCCCCC3)cc2)c2ccc(OC(=O)C3CCCCC3)cc2)cc1`: the growth in test [1] was 82.1%; in [2], 83.5%; in [3] it was 57.1%; in test [4] it was 38.6%; in test [5] it was 86.4%; in test [6] it was 86.7%. Further, the figures for the growth in test [7], in [8] and in test [9] were 80.4%, 49.7% and 32.3%, respectively.
In the case of `C/C(=C(/c1ccc(O)cc1)c1ccc(Cl)cc1)c1ccccc1`, the growth is -85.1% (active) in [1]; -81% (active) in test [2]; -90.5% (active) in test [3]; -100% (active) in [4]; -63.7% (active) in test [5]; -54.2% (active) in test [6]. Further, the growth was -55.1% (active) in test [7], -61.2% (active) in [8] and -29.5% (active) in [9].
`CCOC(=O)C12CCCC1=CC(=O)CC2` (centres undefined): the growth in [1] was 89.9%; in [2], 111%; in test [3] it was 110%; in test [4], 85.3%; in test [5], 128%; in [6] it was 103%. For the same compound, the growth in [7] was 110%; in test [8], 95.7%; in [9] it was 94.6%.
Consider `c1ccc2c(Nc3cccc4ccccc34)cccc2c1`, for which the growth in test [1] is 38.6%; in test [2], 78.1%; in test [3], 58.8%; in test [4], 41.3%; in test [5], 81.3%; in test [6], 40.3%. Also, the results for the growth in test [7], in test [8] and in test [9] were 81.2%, 59.8% and 30.5%, respectively.
Consider `O=S(=O)(NCCCNc1cc(-c2cn(-c3ccccc3)nc2-c2cccc(O)c2)ccn1)c1ccccc1`, for which the growth was 74.6% in [1]; 37.8% in test [2]; 68.7% in [3]; 37.8% in test [4]; 62.5% in [5]; 43.3% in test [6]. In addition, the growth in test [7] was 50.6%; in test [9] it was 37.1%.
Regarding `CC[C@H](CO)Nc1nc(NCc2ccccc2)n2ncc(C(C)C)c2n1`, the growth in [1] was 11.1%; in [2], 0.263% (active); in test [3], 17.1%; in test [4], 10%; in [5], 15.6%; in test [6] it was 9.58% (active). The figures for the growth in test [7] and in test [9] were -21% (active) and -12.9% (active), respectively.
Regarding `CCCCN(CCCC)Cc1c(C)[nH]c2cc(OC)ccc2c1=O`, the growth in test [1] is 110%; in test [2], 104%; in [3], 104%; in [4] it was 81.2%; in [5], 104%; in [6], 99.1%. The growth in [7] is 95.8%; in test [8], 95.8%; in [9] it was 90.9%.
Regarding `Cc1cc(N/N=C/c2nc(-c3ccc(Cl)cc3)oc2C)c2cc(Br)ccc2n1`, the growth was 108% in test [1]; 86.4% in test [2]; 20.5% in test [3]; 55.9% in [4]; 25.2% in test [5]; 90% in test [6]. Also, the growth in [7] is 92.6%; in test [8], 4.11% (active); in test [9], 15%.
In the case of `Nc1nc(SCc2ccccc2)c2ncn(C3CCCC3)c2n1`, the growth in test [1] is 94.6%; in [2] it was 99.6%; in test [3], 107%; in [4], 89.9%; in test [5], 125%; in test [10] it was -81.5% (active). The growth was 102% in test [7], 96.3% in test [8] and 113% in test [9].
For the compound `Nc1cc(-c2nc3sccn3c2-c2ccnc(NCCCNS(=O)(=O)c3ccc(F)cc3)n2)ccc1F`, the growth in test [1] was 60.4%; in test [2], 58.3%; in [3], 48.9%; in [4] it was 30.7%; in test [5] it was 98.3%; in test [10], 32.5%. The growth in [7] is 54.3%; in test [9] it was 34%.
`COc1cc(/C=N\NC(=O)CN2CCN(c3cc4c(cc3F)c(=O)c(C(=O)N/N=C/c3ccc(O)c(OC)c3)cn4C3CC3)CC2)ccc1O`: the growth in test [1] is 68%; in [2], 84.3%; in test [3] it was 53.4%; in test [4], 76.7%; in test [5], 91.7%; in test [6] it was 82.8%. Further, the growth in test [7] is 85.3%; in [9] it was 5.76% (active).
Take `Brc1cccc(-c2nc(-c3ccc4c(c3)OCCO4)co2)c1`: the growth in test [1] is 37.6% [25 µM]; in test [2], 51.5% [25 µM]; in test [3] it was 54% [25 µM]; in test [4], 70% [25 µM]; in test [5], 84.7% [25 µM]; in test [6], 52.3% [25 µM]. Moreover, the growth was 23.5% [25 µM] in [7], 51.6% [25 µM] in [8] and 45.4% [25 µM] in [9].
`OCCNCCNc1c2ccccc2nc2ccccc12`: the growth in [1] was 68.5%; in test [2], 109%; in [3], 52.2%; in test [4] it was 65.4%; in [5], 82.7%; in [6], 94.9%. In addition, the growth in test [7] was 83%; in test [8] it was 65.4%; in test [9], 16.7%.
On to `CC/C=C\C[C@H](F)C/C=C1/C(=O)C=C[C@@H]1C/C=C\CCCC(=O)OC`, for which the growth in [1] was 41%; in test [2], 31.6%; in test [3], -14.4% (active); in [4], -4.75% (active); in test [5] it was 50.4%; in test [7] it was 84.8%. For the same compound, the growth in test [8] was -21.4% (active); in test [9], -23.5% (active).
In the case of `C/C(=C(/c1ccc(O)cc1)c1ccc(OCCN(C)C)cc1)c1ccccc1`, the growth in test [1] was 92.3%; in [2], 83.6%; in test [3] it was 84%; in test [4] it was 65%; in test [5], 81.5%; in [6], 84.9%. Further, the growth was 102% in test [7] and 32.8% in [9].
On to `Cc1cc(=O)oc2cc(Oc3nc(-c4ccc(Cl)cc4)cn4c(-c5ccc(Cl)cc5)cnc34)ccc12`, for which the growth in test [1] was 106%; in test [2] it was 106%; in [3], 100%; in [4] it was 85.5%; in [5], 104%; in [6] it was 90.2%. The growth in [7] is 105%; in test [8] it was 80.6%; in test [9], 74.5%.
Regarding `COc1cc2nc3cc([N+](=O)[O-])ccc3c(NCCCNCC(C)(C)O)c2cc1OC`, the growth is -47.5% (active) in [1]; -19.6% (active) in [2]; -34.8% (active) in test [3]; 1.88% (active) in test [4]; -31.7% (active) in test [5]; 18.4% in [6]. Moreover, the growth in [7] was -82.2% (active); in test [8], 1.71% (active); in test [9] it was 10.5%.
With `O=S(=O)(NCCCNc1cc(-c2cn(-c3ccccc3)nc2-c2ccccc2)ccn1)c1ccc(C(F)(F)F)cc1`, the growth was 79% in test [1]; 46.4% in test [2]; 63% in test [3]; 40.4% in test [4]; 72.3% in [5]; 52.4% in test [6]. Also, the growth in test [7] is 70.6%; in test [8], 50.2%; in [9] it was 29.4%.
With `CCOC(=O)C(C#N)C1CCCCC1` (centres undefined), the growth was 107% in test [1]; 94.9% in test [2]; 79.6% in test [3]; 91.1% in [4]; 91.5% in test [5]; 99.4% in test [10]. For the same compound, the growth in [7] was 117%; in test [8], 87.2%; in test [9], 79.3%.
With `Cc1ccn2c(-c3csc(Nc4cccc(O)c4)n3)c(C)nc2c1`, the growth in test [1] was 24.2%; in test [3], 20.8%; in test [4], 40.4%; in test [5] it was 57.2%; in test [10] it was 26%; in test [6], 80.6%. The figures for the growth in [7], in [8] and in [9] were 64.7%, 23.7% and -7.6% (active), respectively.
Regarding `CCCCN(CC)CCCCCCCCCCN1CCCc2cc(OC)ccc21`, the growth is 92.8% in test [1]; 34.5% in test [2]; 24.4% in [4]; 87.8% in test [5]; 6.91% (active) in [6]; 75.9% in test [7]. Further, in [9], the growth was -19.6% (active).
On to `CCN(CC)c1ccc(CNc2cc(C)nc3ccc(OC)cc23)cc1`, for which the growth in test [1] was 79.2%; in test [2] it was 25.7%; in test [4], 3.78% (active); in [5], 71.1%; in test [10], 78.1%; in test [6], 21.6%. In addition, the growth in test [7] is 17%; in test [8], 23.3%; in [9], 4.46% (active).
Regarding `N#Cc1ccc(NC(=O)Nc2ccc(Cc3ccc(NC(=O)Nc4ccc(C#N)cc4)cc3)cc2)cc1`, the growth in test [1] was 12.8%; in [2], 14.5%; in test [3], 29.5%; in [5], 48.1%; in [10], 31.2%; in [7], 49.5%. Moreover, the growth in test [8] was 17.4%; in test [9], 12.5%.
As for `COc1ccc(N(Cc2cc(OC)c(OC)c(OC)c2)C2OC(=O)c3ccccc32)cc1` (centres undefined), the growth is 21.5% in test [1]; 52.8% in test [3]; 53.5% in test [4]; 53.5% in [5]; 61.5% in test [10]; 45.7% in test [6]. Moreover, the results for the growth in [7], in test [8] and in test [9] were 14%, 9.62% (active) and 19.2%, respectively.
For the compound `C=CCSc1nnc(-c2ccc(C(C)(C)C)cc2)n1-c1cccc(C(F)(F)F)c1`, the growth in test [1] was 46.7%; in test [2] it was 22.2%; in test [3] it was 29.4%; in test [5], 51.1%; in [10], 36.3%; in test [6], 32.3%. Further, the growth in [7] was 84.7%; in test [8], 24.2%; in test [9], 21.8%.
With `C=CC[N+]1(CC)CCN=C1CCCCCCCCCCCCCCCCC` (centres undefined), the growth in [1] was -74% (active); in test [2] it was -75.7% (active); in test [4] it was -65.5% (active); in test [5], -94.2% (active); in [10], -86.6% (active); in test [7], -15.6% (active). Besides, the figures for the growth in test [8] and in [9] were -59.4% (active) and -60% (active), respectively.
`Cc1cc(Nc2nc(N3CCOCC3)nc3ccccc23)n[nH]1`: the growth in test [1] was 51.5%; in [3] it was 60.2%; in test [4], 35.4%; in test [5], 47.2%; in test [10] it was 32.8%; in test [6], 9.88% (active). Besides, the growth in test [7] was -13.4% (active); in [8], 65.6%; in test [9], 58.4%.
On to `CCCN(CCC)CN(CCC)CCC`, for which the growth in test [1] was 108%; in test [2], 98.8%; in test [4], 84.8%; in test [5], 106%; in test [10], 102%; in [6] it was 96.3%. Besides, the growth was 91.8% in [7] and 97.1% in [9].
In the case of `O=C1C=CC(Nc2ccccc2[N+](=O)[O-])C1Nc1ccccc1[N+](=O)[O-]` (centres undefined), the growth in test [1] was 67.9%; in test [2], -97.1% (active); in test [3], 36.9%; in [5], -45.3% (active); in test [10] it was -96% (active); in test [6] it was -24.3% (active). Besides, the growth in test [7] was 96.8%; in [8], 10.5%; in [9], 29.4%.
`CC/C(=C(\c1ccccc1)c1ccc(OCCNC)cc1)c1ccccc1`: the growth in test [1] is -90.5% (active); in test [2] it was -69.2% (active); in test [3], -90.5% (active); in [5] it was -80.7% (active); in test [10], -95% (active); in test [6] it was -68.2% (active). Besides, the growth in [7] is -62.2% (active); in test [8] it was 0.764% (active); in test [9], 27.1%.
